Autofluor counter = flagged as autofluorescent in microsphere protease counterscreen | compound autofluorescence counterscreen, microsphere flow cytometry; active compounds read high | fluorescence intensity (test concentration not listed) | 360,000 tested, 3.1% active; in the data active = fluorescence intensity above about 16000; inconclusive = no clear call, values can overlap the other calls
3CLpro inhibitor = SARS-CoV 3CLpro protease inhibition. recombinant SARS-CoV 3CLpro, quenched FRET peptide cleavage. 290,000 tested, 0.14% active. P0C6X7. inhibition, % at 6 µM; in the data active = inhibition above about 12%
BoNT F protease = inhibitors of Botulinum neurotoxin F light chain protease; Multiplex microsphere protease cleavage assay, flow cytometry; inhibition, % at 10 µM; 360,000 tested, 0.22% active; in the data active = inhibition above about 35%, passing the limit was not always enough; inconclusive = no clear call, values can overlap the other calls; note: plate controls were buffer without enzyme for full effect and enzyme alone for no effect
BoNT-A LC inh2 = inhibitors of Botulinum neurotoxin A light chain protease | inhibition, % at 10 µM | multiplex microsphere protease substrate cleavage, flow cytometry | 360,000 tested, 0.17% active | AID 588499; note: plate controls were buffer without enzyme for full effect and enzyme alone for no effect
BJeLR lethal = kills HRASV12-expressing BJeLR cells | BJeLR (HRASV12) viability, CellTiter-Glo ATP luminescence, 48 h | inhibition, % (no concentration beside the values) | 300,000 tested, 0.17% active | AID 1554; in the data active = inhibition above about 50%; inconclusive = no clear call, values can overlap the other calls
Anthrax LF inh2 = anthrax lethal factor protease inhibition; multiplex microsphere protease cleavage assay, LF; 360,000 tested, 0.12% active; inhibition, % at 10 µM; AID 588501; note: plate controls were buffer without enzyme for full effect and enzyme alone for no effect
Active calls of the source: *; ? = inconclusive; · = no result given. Only some compounds are listed: those with a hit (about 3.6% of all), similar ones and a draw of the others. Cut-off read from the data, not from the text of the source, unless noted: active = inhibition above about 30%; inconclusive = no clear call, values can overlap the other calls; inactive = below that.

SMILES	Autofluor counter	3CLpro inhibitor	BoNT F protease	BoNT-A LC inh2	BJeLR lethal	Anthrax LF inh2
CCOc1ccc(NC(=S)N2CCC(C(N)=O)CC2)cc1	7411	0	-2	0	-2	-2
COc1ccc(N(CC(=O)NCC2CCCO2)S(=O)(=O)c2c(C)noc2C)cc1 (stereo unspecified)	23408*	-1	-6	?	3	-2
C=CCN1C(=O)NC2(O)C(=O)c3ccccc3C12O (stereo unspecified)	9672	-1	4	0	-4	0
CCOC(=O)C1=C(C)N(C[C@@H]2CC[C@@H](Cc3ccc(-c4ccccc4)cc3)O2)C(=O)NC1c1cccc([N+](=O)[O-])c1 (stereo partly specified)	3025	·	0	0	·	-4
C=C(C)CN(CC)c1nc(N)c(C#N)c(CC#N)c1C#N	20294*	1	0	?	2	-1
CCN(CC)S(=O)(=O)c1cccc(NC(=O)Nc2cccc(C(F)(F)F)c2)c1	21515*	1	-11	-6	10	-4
CCNc1nc(OC)nc(Oc2ccc(=O)n(-c3ccccc3)n2)n1	3471	-7	11	1	5	2
Cc1onc(-c2c(F)cccc2Cl)c1C(=O)N(Cc1ccccc1)C(C)C	2727	-1	8	2	-7	-11
O=C(CCCn1c(SCC(=O)NC2CCCCC2)nc2ccccc2c1=O)NCC1CCCO1 (stereo unspecified)	21817*	1	-1	0	-13	-3
CC(=O)CSc1nnc(-c2cnccn2)n1-c1ccccc1	3674	3	-10	1	5	3
O=c1c2ccccc2nc(N2CCCC2)n1-c1ccc(Cl)cc1	22940*	-1	-1	1	2	2
CCc1nc(NCc2cccnc2)c2oc3ccccc3c2n1	16165*	2	0	2	-7	-1
Cn1cnc(S(=O)(=O)Nc2ccc(OC(F)F)cc2)c1	5513	0	-6	0	9	-5
CSc1nsc(SC)c1NC(=O)OCC1CCCO1 (stereo unspecified)	21471*	-8	6	4	-8	-2
CC(CC(=O)O)CC(=O)Nc1ccccc1C(=O)O (stereo unspecified)	22711*	1	-5	0	-2	3
CCn1c(CNC(=O)c2ccco2)nnc1SCC(=O)Nc1cc(C(F)(F)F)ccc1Cl	10494	-3	4	0	-1	0
CCOc1cccc(-c2nn3c(-c4ccco4)nnc3s2)c1	23209*	-10	2	0	-5	0
O=C(c1ccc(Cl)cc1)N1CCC(c2nc(-c3cccs3)no2)CC1	23989*	0	-6	-5	-6	-1
O=C(O)c1c2c(nc3ccc(F)cc13)CCC2	20799*	2	6	6	4	0
S=C(NCc1cccs1)Nc1cccc(Cl)c1	18567*	-6	-14	-11	-5	-6
CC(C)(C)c1ccc(C(=O)NNC(=O)CCC(=O)Nc2ccccc2)cc1	5594	-1	1	0	8	4
CC1CCCCN1CCNS(=O)(=O)c1ccc2c(c1)oc(=O)n2C (stereo unspecified)	22199*	-2	-6	?	3	-3
Cc1ccc(NC(=O)COc2ccc(S(=O)(=O)N3CCOCC3)cc2)cc1	22684*	1	3	1	-6	-2
CCc1ccc(Cn2nnc(C(=O)Nc3cccc(C)c3)c2N)cc1	6346	1	-15	-1	4	-10
O=C(O)c1[nH]c2ccccc2c1NS(=O)(=O)c1ccc(F)cc1	·	3	·	·	2	·
SMILES	Autofluor counter	3CLpro inhibitor	BoNT F protease	BoNT-A LC inh2	BJeLR lethal	Anthrax LF inh2
O=C(CC(=O)N/N=C/c1c(Cl)cccc1Cl)NCc1cccnc1	4227	-6	-6	0	-5	-4
Cc1ccccc1NC1=NC(=S)N(CC(N)=O)C12CCOC(C)(C)C2 (stereo unspecified)	3102	5	45*	-2	-6	13
COc1ccc(C(CNC(=O)C(=O)NC2CCCCC2)N2CCN(C)CC2)cc1 (stereo unspecified)	5934	·	14	1	2	-1
CCC(=O)Nc1ccc(NCc2cccs2)cc1	4464	0	-27	-4	-5	-1
Cc1cccc(C(=O)NCc2nnc(SCC(=O)Nc3nncs3)n2C)c1	5490	-2	2	0	-4	-1
CCCN1CCN(S(=O)(=O)c2ccc3c(c2)CCC(=O)N3)CC1	3895	·	-2	0	·	0
CCNc1nc(Cl)nc(NC(C)C)n1	2175	0	-1	0	4	0
O=C(NCN1CCc2ccccc2C1)c1cnccn1	11833	-1	-11	0	2	-2
COc1ccc(C(NC(=O)CC(C)C)c2c(O)ccc3ccccc23)cc1 (stereo unspecified)	3315	7	-12	2	4	-13
CC(C)(C)OC(=O)NCC(=O)NNC(=O)C(C(=O)OCc1ccccc1)c1ccccc1 (stereo unspecified)	3553	·	2	0	·	0
COc1ccc(OC)c(N(CC(=O)N2CCCC2)S(C)(=O)=O)c1	3905	-2	?	6	4	-11
O=C1/C(=C/c2ccccc2)SC(=S)N1C1CCS(=O)(=O)C1 (stereo unspecified)	6643	-5	0	0	6	4
CCOc1ccc2nc3ccc4[nH]onc4c3c2c1	5438	4	50*	?	9	12
Cn1c(SCCOc2ccccc2Cl)nnc1-c1cccs1	22281*	0	-1	2	0	0
Cn1c(SCC(=O)NC2CC2)nnc1-c1ccc(Cl)cc1	6380	·	-8	-2	·	-3
CCCCn1c(O)c(C(CC)=NCc2cc(OC)cc(OC)c2)c(=O)[nH]c1=O	22230*	4	1	0	0	-2
COc1ccc(-n2c(=O)cc(N3CCN(c4ccccc4OC)CC3)[nH]c2=O)cc1	9718	1	2	0	·	-2
CCOC(=O)C1C(=O)CC(C)(O)C(C(=O)OCC)C1c1ccccc1OC (stereo unspecified)	21006*	3	1	-1	0	1
Cc1cnc(NC(=O)C2CCCO2)s1 (stereo unspecified)	16597*	2	-2	?	3	-2
Cc1cc(C)cc(NC(=O)C2CCCN(c3nc(C)cc(C)n3)C2)c1 (stereo unspecified)	22398*	-1	-3	-1	0	-9
Cc1cc(C)n2c(Nc3ccc4c(c3)OCCO4)c(CCc3ccccc3)nc2n1	6031	·	4	0	·	1
COc1cccc(C(C)(O)c2nc(-c3cccc(C(C)C)c3)cs2)c1 (stereo unspecified)	2852	·	-4	0	·	1
Cc1cc(=O)n2nc(N3CCC(C(=O)Nc4cccc(Cl)c4C)CC3)sc2n1	6156	9	2	0	9	-5
O=C(Nc1ccc(F)cc1)C1CCN(S(=O)(=O)c2cccs2)CC1	4653	-3	-2	0	2	-5
CC1CCN(S(=O)(=O)c2ccc3c(c2)c(=O)c(C(=O)NC2CCCC2)cn3C)CC1	20721*	4	-4	?	10	2
